Laboratory results: PubChem BioAssay (EPA / NIEHS)
Active and inactive are the calls of the source. The calls were made as follows: active = hit-call score of the fitted dose curve at least 0.9, where 1 is the maximum; inactive = score below 0.9.

experiment: ATG_GATA_CIS: Attagene CIS-FACTORIAL HepG2 Assay for human GATA Binding Protein (AID 2282944); settings: HepG2 GATA cis-element reporter, Attagene multiplex mRNA; actives raise or lower the signal
Procedure: ATG_CIS is a cell-based, multiplexed-readout assay that uses HepG2, a human liver cell line, with measurements taken at 24 hours after chemical dosing in a 24-well plate.ATG_GATA_CIS is one of 52 assay component(s) measured or calculated from the ATG_CIS assay. It is designed to make measurements of mRNA induction, a form of inducible reporter, as detected with fluorescence intensity signals by Reverse transcription polymerase chain reaction (RT-PCR) and Capillary electrophoresis technology.Data from the assay component ATG_GATA_CIS was analyzed into 1 assay endpoint. This assay endpoint, ATG_GATA_CIS, was analyzed with bidirectional fitting relative to DMSO as the negative control and baseline of activity. Using a type of inducible reporter, measures of mRNA for gain or loss-of-signal activity can be used to understand the reporter gene at the transcription factor-level as they relate to the gene GATA1. Furthermore, this assay endpoint can be referred to as a primary readout, because this assay has produced multiple assay endpoints where this one serves a reporter gene function. To generalize the intended target to other relatable targets, this assay endpoint is annotated to the dna binding intended target family, where the subfamily is GATA proteins.
Human liver HepG2 cells are transiently transfected with multiple reporter transcription units (MRTUs) in 6-well plates using FuGene 6 reagent (Roche; 3 ml FuGene/1 mg DNA). The MRTU constructs are regulated by a cis-regulating element (promoter). […] A major difference between the CIS and TRANS system is that in CIS activities of endogenous TFs are measured, whereas the TRANS assay evaluates changes in activities of exogenous, chimeric NR-Gal4 proteins. […] At the end of 24 hour incubation, total RNA was isolated using TriZol reagent (Invitrogen). The isolated RNA is then reverse-transcribed using oligo(dT) primer and Mo-MLV reverse transcriptase (Invitrogen) with DNAse I (Ambion) treatment for 30 min. The one-tenth of the produced cDNA was amplified by PCR using Taq DNA polymerase (Invitrogen) and two reporter sequence-specific primers. The PCR products were fluorescently labeled by primer extension with 6-arboxyfluorescein (6-FAM) 5'-labeled reporter sequence-specific primer (2 min at 95 C, 20 s at 68 C and 10 min at 72 C) and these products were digested with 5U of HpaI (New England Biolabs) for 2h at 37 C. The fragments were purified using Qiaquick PCR columns (Qiagen), analyzed on an ABI 3130xL genetic analyzer (Applied Biosystems) with peak positions identified by using a set of X-rhodamine (ROX)-labeled MapMarker1000 molecular weight standards (BioVentures). The raw capillary electrophoresis data was processed using Attagraph software (Attagene).

outcome, inactive:
Cc1ccc(S(N)(=O)=O)cc1
C=C(C)[C@H]1CC=C(C)C(=O)C1
OCC(O)c1ccccc1 (stereo not given)
[O-]n1ccccc1=S.[O-]n1ccccc1=S.[Zn+2]
C=C(C)CNCC
CN(C)C(=S)SC(=S)N(C)C
CCCCCCCCCCCCCCCC(=O)OC/C=C(C)/C=C/C=C(C)/C=C/C1=C(C)CCCC1(C)C
O=C(Nc1ccc2c(O)c(N=Nc3ccc(N=Nc4ccc(S(=O)(=O)O)cc4)cc3)c(S(=O)(=O)O)cc2c1)c1ccccc1
CCc1ccc(O)c(OC)c1
ClC(c1ccccc1)(c1ccccc1)c1ccccc1
O=C(Nc1ccc2c(c1)Cc1ccccc1-2)C(F)(F)F
CCCCOCC
O=C1OC[C@H](Cc2cccc(O)c2)[C@H]1Cc1cccc(O)c1
CCO/C=C1\N=C(c2ccccc2)OC1=O
Cc1ccc(OC(=O)c2ccccc2O)cc1
CCCCC1CCC(O)CC1 (stereo not given)
C=CC(=C)CCCC(C)(C)OC(C)=O
CCN(CCN)c1cccc(C)c1
CCCCCCCCCCCCCCN(CCO)CCO
CCCCCCCCC=CCCCCCCCC1=NCCN1CCO
COc1ccc(CCN2CCC(Nc3nc4ccccc4n3Cc3ccc(F)cc3)CC2)cc1
C#CC(C)N(C)C(=O)Nc1ccc(Cl)cc1 (stereo not given)
CCCCCCCCCCCCS(=O)(=O)Cl
O=C1c2ccccc2C(=O)c2c(O)ccc(O)c21
Clc1cc(Cl)c(-c2c(Cl)c(Cl)cc(Cl)c2Cl)cc1Cl
O=P(O)(O)O
Cc1ncc[nH]1
CCOC(=O)CC(C)O (stereo not given)
CC1(C)C(=O)N(Cl)C(=O)N1Br
CN(c1nccc(=O)[nH]1)C1CCN(c2nc3ccccc3n2Cc2ccc(F)cc2)CC1
CCOC(=O)c1ccc(N)cc1
O=C1OC2(c3ccccc31)c1ccc(O)c(Br)c1Oc1c2ccc(O)c1Br
CCCCCCC(O)CCCCCCCCCCC(=O)O (stereo not given)
CCCC1O[C@@H]2C[C@H]3[C@@H]4CCC5=CC(=O)C=C[C@]5(C)[C@H]4[C@@H](O)C[C@]3(C)[C@]2(C(=O)CO)O1 (stereo not given in full)
CC(C)Nc1nc(N)nc(Cl)n1
CCCCCCC(C)Nc1ccc(Nc2ccccc2)cc1 (stereo not given)
CCC(=O)O[C@@H]1C[C@H]2CC[C@]1(C)C2(C)C
c1ccc2[nH]cnc2c1
CC(=O)C1(C)CC2=C(CCCC2(C)C)CC1C (stereo not given)
C=CCOC(=O)CCCCCC
